# Whole data set: some 33,000 sequences, median “E-score (-0.5 to 0.5)” near -0.021, cut for the highest 2% near 0.32. Shown is part of a subset that was picked to be rich in the highest values.
# Biological target: T1, Zap1 (UniProt P47043)
# T1 sequence: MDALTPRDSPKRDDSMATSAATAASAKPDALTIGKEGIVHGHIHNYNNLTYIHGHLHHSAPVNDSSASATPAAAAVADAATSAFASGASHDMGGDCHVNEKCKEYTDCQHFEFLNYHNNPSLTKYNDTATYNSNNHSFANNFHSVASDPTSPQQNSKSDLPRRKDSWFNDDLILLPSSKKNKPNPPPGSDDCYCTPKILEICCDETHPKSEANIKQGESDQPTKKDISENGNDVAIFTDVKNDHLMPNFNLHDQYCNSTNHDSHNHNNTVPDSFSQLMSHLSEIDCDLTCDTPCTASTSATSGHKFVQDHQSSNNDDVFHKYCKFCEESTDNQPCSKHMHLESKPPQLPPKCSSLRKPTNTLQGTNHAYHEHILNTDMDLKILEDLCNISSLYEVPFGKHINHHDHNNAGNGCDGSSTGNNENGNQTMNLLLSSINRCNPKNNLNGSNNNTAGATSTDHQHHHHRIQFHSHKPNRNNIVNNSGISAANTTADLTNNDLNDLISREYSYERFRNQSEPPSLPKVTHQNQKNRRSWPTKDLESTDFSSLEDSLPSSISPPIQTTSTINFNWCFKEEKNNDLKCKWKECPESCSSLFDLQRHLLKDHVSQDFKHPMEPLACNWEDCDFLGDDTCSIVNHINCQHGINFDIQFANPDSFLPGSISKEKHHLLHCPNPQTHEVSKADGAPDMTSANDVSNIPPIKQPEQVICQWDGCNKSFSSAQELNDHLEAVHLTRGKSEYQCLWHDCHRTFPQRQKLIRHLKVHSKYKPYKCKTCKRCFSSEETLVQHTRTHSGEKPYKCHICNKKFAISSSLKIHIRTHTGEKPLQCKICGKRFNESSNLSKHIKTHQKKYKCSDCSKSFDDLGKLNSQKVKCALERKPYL
# Test: PBM E-score (8-mer binding enrichment) (E-score (-0.5 to 0.5)); higher = stronger / more preferred TF binding
# Settings: protein concentration: 200 nM; construct: GST-full length
# Description: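 Universal 'all 10-mer' protein binding microarrays (Agilent AMADID 015681) probed with GST-tagged S. cerevisiae TFs (full-length or DBD) made by in vitro transcription/translation (PURExpress), about 100-200 nM. Bound TF was detected with fluorescent anti-GST. Each ungapped 8-mer (which stands for itself and its reverse complement) is scored by the PBM enrichment score (E-score), a modified Wilcoxon-Mann-Whitney statistic from -0.5 to +0.5, computed with the Universal PBM Analysis Suite. Scale: above 0.35 generally sequence-specific binding.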
row,Sequence,PBM E-score
1,ACACAAGG,0.132
2,TTATATAA,0.331
3,GCCCTCCA,-0.0877
4,GGTGGTGA,0.23
5,CTTAATCC,-0.131
6,CTTAGACC,-0.0476
7,CAGCCCAG,-0.177
8,TCCCTCCA,-0.134
9,GCCGCGAA,-0.0427
10,CACCCGGA,0.235
11,CTGTTGCA,0.201
12,GCCACAAA,0.221
13,CGGTACAG,0.12
14,ACCTATAC,0.249
15,CGTTACGA,0.121
16,ACCTTTAA,0.383
17,TGTCACAA,0.0989
18,AAAAGCAG,-0.0944
19,CCCTTGAA,0.102
20,GACCCCAC,0.243
21,CGCTAGCC,-0.373
22,GGGTTGCA,0.352
23,ATCCAGTC,-0.137
24,ACAAAGAA,0.178
25,TACCATAA,0.367

row,Sequence,PBM E-score
1,TATTAATA,0.0379
2,CCCGGTTA,0.25
3,CTACCAAG,0.0784
4,AGGGTCCC,0.32
5,CACCAGGA,0.0532
6,AGACCCTC,0.092
7,ATGCGTTC,-0.0993
8,ACGGTACA,0.213
9,CATCTTTC,-0.0278
10,CAAGGCGC,-0.141
11,AAAGGGCT,0.00434
12,AGGTCACA,0.359
13,GCAATGCC,-0.104
14,CGGGGTAC,0.316
15,CTAGTCTA,-0.0327
16,CAAGGAGC,-0.24
17,AGTTGTAC,0.146
18,ATCCAGAA,0.159
19,GCAACCAC,0.269
20,GCAGCCCC,-0.0536
21,CTAGCAAC,-0.0149
22,AGGGGTCC,0.0654
23,ACCCTAGG,0.428
24,ATCCCTAC,-0.023
25,CGGGTAAA,0.144

row,Sequence,PBM E-score
1,CCACCCTA,0.327
2,AGGTGGGC,-0.0375
3,TCTTCGAA,0.00843
4,CTAATGCA,0.132
5,CATATGGA,-0.057
6,GTACTGAA,0.317
7,AGGGTACC,0.461
8,TCGACTCA,-0.0722
9,TACCCCTA,0.366
10,ATTATATA,0.207
11,CACGGGGA,-0.219
12,CCGTAACC,0.471
13,AGAACCAG,0.0863
14,GTGCCCTA,-0.314
15,CGTAGTTC,-0.125
16,TGACAAAA,0.152
17,GGAGCGAC,-0.122
18,GAATGGTA,0.202
19,ACGACCCA,0.2
20,ACAGATCA,0.0477
21,GATCGTAC,-0.069
22,CAACTAAC,0.21
23,GATAGAGC,-0.0954
24,ATAGCGAT,0.0306
25,CCGTACCC,0.275

row,Sequence,PBM E-score
1,CAGGAGGG,0.143
2,CGGTCACG,0.203
3,ACATGCCG,-0.241
4,GAGTAACC,0.399
5,ATTAACCG,0.331
6,GGTACCAC,0.362
7,AGGTACCG,0.43
8,ACTAACCG,0.144
9,CCGGCGCC,-0.114
10,ATTTCTCG,0.176
11,ATAACCTA,0.458
12,CCAGTTTA,0.073
13,TAGTGCCA,-0.18
14,AAGGGGGA,-0.245
15,CTGTACTA,0.0369
16,CAAGATGC,-0.0715
17,GAGGGTGC,0.138
18,AGGTTGTC,0.242
19,AGGGTTTG,0.292
20,AACTGTTG,-0.147
21,ACTGCTTC,-0.175
22,ACGGTAAG,0.016
23,AAGGGTGT,0.316
24,ATGGTGCA,0.0684
25,CCGGAGGA,-0.228

row,Sequence,PBM E-score
1,ACCCCGGG,0.34
2,ACGGTTCT,0.0709
3,TTGCTAAA,-0.0992
4,GGTAGTTA,0.339
5,ACCCCCTC,-0.0959
6,CGGTTGTC,0.279
7,CGTACTTC,-0.125
8,CCGTGACC,0.376
9,ACCCTTAG,0.432
10,AGGGTACT,0.441
11,ACCATTTC,0.126
12,CACCGCGG,0.176
13,CCCCTTCA,-0.105
14,ACGGGTTG,0.158
15,GACCTCGA,0.277
16,AGAACCCA,0.19
17,GGAGGTTA,0.36
18,ACCCCCGG,-0.0785
19,AGGGTACA,0.337
20,AAACCTGT,0.0581
21,CATAACCA,0.462
22,AACTAACC,0.333
23,ACCCTTCT,0.272
24,GGTCACGA,0.391
25,GATGACCC,0.403

row,Sequence,PBM E-score
1,ATATCCTG,0.103
2,CGAATGAG,-0.106
3,ATTAACTC,0.0519
4,ACCTTGCT,0.218
5,GCAACCTA,0.106
6,AGTCGCGA,0.113
7,CCCCCGAA,-0.164
8,GGCGGTCA,0.12
9,ACAACCTC,0.31
10,AGGTGACG,0.182
11,CGAATTCG,-0.233
12,AATAGGGG,0.0477
13,AAACCACG,-0.0205
14,AGATCGCA,-0.127
15,GATACCCC,0.37
16,AAATGGCT,0.00044
17,CTTATTTA,0.0152
18,ATGTTATA,-0.0204
19,CTGAGCCC,-0.179
20,GCGGGGCC,-0.0181
21,GACCAAGA,0.0225
22,CCACAAGC,0.0428
23,ATAACCCA,0.472
24,AGGTACTC,0.261
25,CAGGCTAG,-0.141

row,Sequence,PBM E-score
1,ATTCTCTC,-0.0801
2,CAATGTTC,-0.213
3,ACCTCTAT,0.293
4,AGCCTTGC,-0.257
5,GTCGCGAA,-0.0334
6,CCGTGACG,-0.0247
7,ACGCGATC,-0.143
8,GTAGGGAA,-0.112
9,ACAGGGTG,0.199
10,AACACAGT,-0.00444
11,CCTAACCC,0.264
12,CCACAGCC,-0.17
13,AGCCTTTC,-0.185
14,CGACCACC,0.15
15,ACCTTTTC,0.254
16,AGTAACGA,0.0604
17,GAAACATA,0.318
18,ATGAGGTA,0.324
19,AATTCACC,0.0819
20,TCCCTCAA,0.014
21,AGGGTCAC,0.417
22,AACCCACG,0.156
